AMA1-RON2 inh: inhibitors of Plasmodium falciparum AMA1-RON2 interaction. AlphaScreen AMA1-biotinylated RON2 peptide binding. Potency, µM (titrated, usually from 58.2 µM), for inactives: at the highest dose activity change, negative = inhibition, actives largely listed as inhibitors. 0.2% of 360,000 active. AID 720542;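 further: potency means the concentration at half of the fitted maximal effect; 0% = vehicle wells and -100% = peptide control; nearly all actives have a fitted effect of over 45% in size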
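AMA1 (3D7) with his tag at 25 nM final met compounds first, then biotinylated RON2 peptide at 25 nM; detection used donor plus acceptor beads, 10 µg/mL apiece, read by AlphaScreen after 30 min at room temperature.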
SARS PLpro yeast: SARS-CoV PLP inhibition in yeast; S. cerevisiae expressing SARS-CoV PLpro, growth rescue; Potency, µM (highest dose often 32.9 µM), for inactives: at the top dose activity, positive = growth rescue, most hits filed as activators; 0.19% of 330,000 active; calls by dose curve; further: potency means the concentration at half of the fitted maximal effect; 0% is about no effect; nearly all actives have a fitted effect of over 55% in size
Cycloheximide cs: affects cycloheximide protein synthesis inhibition readout, counter-screen. cell reporter, cycloheximide protein synthesis inhibition counterscreen. max response, %. 12% of 300,000 active. AID 2314; in the data active means max response mostly above about 13%, no sharp cut-off; inactive means mostly below about 14%; further: read at 38.3 µM for the half of the compounds with a filed dose; 0% is about no effect
Pf growth 96h: P. falciparum growth inhibition at 96 hour, primary screen for plastid delayed-death inhibitors | P. falciparum luciferase reporter growth, 96 h | 6.9% of 320,000 active | AID 504834 | Potency, µM (series often up to 28.7 µM), for inactives: top-dose activity change, negative = inhibition, most hits filed as inhibitors; further: potency means the concentration at half of the fitted maximal effect; on the % scale 0 is the no-effect control and ±100 the full control effect
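Two parasite generations (96 h, 37 C, 5% CO2) of compound exposure in infected erythrocytes (0.05% parasitemia, 2% hematocrit). Luciferase-reporter P. falciparum; decreased luminescence indicates inhibited growth, aimed at apicoplast-acting delayed death.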
Pf growth 48h: inhibits P. falciparum growth in the first generation, 48 h; P. falciparum luciferase growth in erythrocytes, 48 h; Potency, µM (highest dose often 28.7 µM), inactives show at the highest dose activity change, negative = inhibition, hits mostly inhibitors; 5.9% of 310,000 active; further: potency means the concentration at half of the fitted maximal effect; on the % scale 0 is the no-effect control and ±100 the full control effect
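Parasite viability was followed by luminescence of a genomically integrated firefly luciferase. Cultures held 0.1% parasitemia at 2% hematocrit (final), incubated under 5% CO2 at 37 C.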
Shiga toxin inh: inhibitors of Shiga toxin in Vero cells | Vero cells, Shiga toxin protein synthesis inhibition reporter | inhibition, % at 38.7 µM | 9.2% of 290,000 active; in the data active means inhibition mostly above about 28%, no sharp cut-off; inactive means mostly below about 43%; further: 0% is about no effect
The depositor's hits bear a star. This is a sample that favours compounds with a hit; in the whole collection about 19% have one here. Unless noted, the call rests on the fitted dose curve; in most records, active means well fitted curve in the direction sought with a large enough effect; inconclusive means small, poorly fitted or top-dose-only effect, or another doubt; inactive means no such curve, though single readings can be large; an effect the other way counts as inactive or inconclusive.

What do the screens show for `O/N=C/c1cccnc1Sc1ccccc1`?
AMA1-RON2 inh: -5%; SARS PLpro yeast: 1%; Cycloheximide cs: 2; Pf growth 96h: 23%; Pf growth 48h: 22%; Shiga toxin inh: -10

What do the screens show for `CCn1cc(C(=O)NCc2ccc(Cl)cc2)c(=O)c2cc(S(=O)(=O)N3CCOCC3)ccc21`?
AMA1-RON2 inh: -4%; SARS PLpro yeast: 6%; Cycloheximide cs: -3; Pf growth 96h: 66%; Pf growth 48h: inconclusive; Shiga toxin inh: -2

How did CC(C)(C)c1ccc(/C=N/n2cnnc2)cc1 do in these assays?
AMA1-RON2 inh: 2%; SARS PLpro yeast: -3%; Cycloheximide cs: 8; Pf growth 96h: inconclusive; Pf growth 48h: -22%; Shiga toxin inh: 20

How did Cc1cc(N)n(-c2ccccn2)n1 do in these assays?
AMA1-RON2 inh: 42%; SARS PLpro yeast: 0%; Cycloheximide cs: 17*; Pf growth 96h: 39%; Pf growth 48h: 53%; Shiga toxin inh: 72*

What do the screens show for `Cc1nn(Cc2ccc(C(=O)N3c4ccc(F)cc4CCC3C)o2)c(C)c1Br` (stereo not drawn)?
AMA1-RON2 inh: -14%; SARS PLpro yeast: -7%; Cycloheximide cs: 9; Pf growth 96h: 13µM*; Shiga toxin inh: -8

How did Cc1cc2ncn(C3CC(=O)N(Cc4ccc(N5CCCC5=O)cc4)C3=O)c2cc1C (stereo not drawn) do in these assays?
AMA1-RON2 inh: 1%; SARS PLpro yeast: 4%; Cycloheximide cs: -4; Pf growth 96h: 8.3µM*; Pf growth 48h: 19%; Shiga toxin inh: 8

Results for CC(Oc1ccccc1)C(=O)N=Nc1c(O)[nH]c2ccc([N+](=O)[O-])cc12 (stereo not drawn) ?
AMA1-RON2 inh: 32µM*; SARS PLpro yeast: 0%; Cycloheximide cs: -1; Pf growth 96h: -19%; Pf growth 48h: -5%; Shiga toxin inh: 26

What do the screens show for `O=C(CSc1ccc(-c2nc3ccccc3[nH]2)cn1)N1CCN(C(=O)c2ccco2)CC1`?
AMA1-RON2 inh: -1%; SARS PLpro yeast: 11%; Cycloheximide cs: 2; Pf growth 96h: 1%; Pf growth 48h: 13µM*; Shiga toxin inh: 11

Results for O=CN1CCN(C(=O)CC(c2ccccc2)c2cc(Br)ccc2O)CC1 (stereo not drawn) ?
AMA1-RON2 inh: 1%; SARS PLpro yeast: -5%; Cycloheximide cs: 1; Pf growth 96h: 374%; Pf growth 48h: -24%; Shiga toxin inh: -5

Results for CCCCN(C(=O)CSCC(=O)Nc1ccc(C)cc1)c1c(N)n(CCCC)c(=O)[nH]c1=O ?
AMA1-RON2 inh: 24%; SARS PLpro yeast: -1%; Pf growth 96h: inconclusive; Pf growth 48h: inconclusive

Results for CN1CCN(Cc2nc3ccccc3n2C)CC1CCO (stereo not drawn) ?
AMA1-RON2 inh: 61%; SARS PLpro yeast: 3%; Cycloheximide cs: -2; Pf growth 96h: 0%; Pf growth 48h: inconclusive; Shiga toxin inh: -17

Results for O=C(Nc1ccccc1)N1CCC(O)(c2cccc(C(F)(F)F)c2)CC1 ?
AMA1-RON2 inh: -9%; SARS PLpro yeast: -2%; Cycloheximide cs: -1; Pf growth 96h: inconclusive; Pf growth 48h: -20%; Shiga toxin inh: -2

Results for Cc1cc(C(=O)NNC(=S)NC2CCCCC2)cs1 ?
AMA1-RON2 inh: 110%; SARS PLpro yeast: 3%; Cycloheximide cs: 17*; Pf growth 96h: 5%; Pf growth 48h: 74%; Shiga toxin inh: 34

What do the screens show for `O=C(CNC1CCCCCC1)Nc1ccc(N2CCCC2)cc1`?
SARS PLpro yeast: -1%; Cycloheximide cs: 22; Pf growth 96h: 44%; Pf growth 48h: -11%; Shiga toxin inh: -15

What do the screens show for `Cc1ccc2nc(-c3ccc(C#N)cc3)c(Cc3ccccn3)n2c1`?
AMA1-RON2 inh: 32%

What do the screens show for `Cc1[nH]c2ccccc2c1N=Nc1ccccc1C(=O)O`?
AMA1-RON2 inh: 46%; SARS PLpro yeast: 17%; Cycloheximide cs: 17*; Pf growth 96h: 10µM*; Pf growth 48h: inconclusive; Shiga toxin inh: 48*
